Structures are written as SMILES. About 5,700 (7.6%) of roughly 75,000 compounds were called active. A call without a number means that no potency is given here. Inconclusive results (about 7%) are left out. This is one part of a sample in which actives are shown more often than they occur. Calls follow the shape of the dose curve; as a rule, active = well fitted inhibition curve with a large enough effect; inconclusive = small, poorly fitted or top-dose-only effect; inactive = no such curve, though single readings can be large or run the other way.
Potency is read from the fitted curve at half-maximal effect.

The assay deals with 3-hydroxyacyl-CoA dehydrogenase type-2 (Homo sapiens) (UniProt Q99714). As to the kind of experiment: qHTS Assay for Inhibitors of HSD17B4, hydroxysteroid (17-beta) dehydrogenase 4.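 Also: the protocol describes HADH2 (HSD17B10) and not the HSD17B4 of the title; nearly all actives have a fitted effect of over 70% in size.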 The note with it: recombinant HSD17B10, NADH fluorescence kinetic; series mostly up to 57.1 µM. The method in brief: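 Activity followed as NADH fluorescence increase (ex 360, em 450 nm) every 30 seconds for 4 min, using final 90 uM beta-hydroxybutyryl CoA and 1 mM NAD+. Recombinant His-tagged enzyme, 20 nM, pH 9.0 Tris buffer, 15 min compound preincubation.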
On the technique in general: Quantitative high-throughput screening tests each substance at several concentrations.
With `CC1(C)OC2CO[C@]3(COS(N)(=O)=O)OC(C)(C)OC3C2O1` (stereo partly drawn), the Potency result is “inactive”.
Take `COc1cc2nc(N3CCN(C(=O)[C@@H]4CCCO4)CC3)nc(N)c2cc1OC`: the Potency is 12.6 µM (active).
With `CCOC(=O)Cc1c(C)nc2c(C#N)c(C)nn2c1C`, the Potency was 25.1 µM (active).
`O=C(O)CCC(=O)N(Cc1ccco1)c1nc(-c2ccccc2)cs1`: the Potency result is “inactive”.
`CC1(C)CC(=O)NC=C(c2ccccc2)C1`: the Potency result was “inactive”.
Turning to `O=C(CN1CCN(S(=O)(=O)c2ccc(F)cc2)CC1)Nc1ccccc1F`, the Potency result was “inactive”.
Then `O=C1c2ccccc2C(=O)N1CCc1nn[nH]n1`, with “inactive”; and `COc1cccc(NC(=O)Nc2nnc(N3CCCCC3C)s2)c1` (stereo not drawn), with “inactive”; and `CCOC(=O)CCc1c(C)c2ccc(OCc3nn[nH]n3)c(C)c2oc1=O`, with 31.6 µM (active).
As for `CCCS(=O)(=O)N1CCC(C(=O)NCCc2ccc(OC)c(OC)c2)CC1`, the Potency result was “inactive”.
Then `CC(=O)Nc1ccc(S(=O)(=O)N2CCCC2C(=O)O)cc1` (stereo not drawn), with “inactive”.
`C=C(C)C1CC=C(CO)CC1` (stereo not drawn): the Potency result was “inactive”.
Consider `CCCn1nnc2sc3c(c2c1=O)CCC(C)C3` (stereo not drawn), for which the Potency entry was “inactive”.
With `COC(=O)N1CCC2(CCCN(c3ccncc3)C2)CC1`, the Potency entry is “inactive”.
As for `CCOC(=O)CSc1nc2c(c(=O)n(C)c(=O)n2C)n1Cc1ccccc1F`, the Potency entry was “inactive”.
For `Fc1ccc(-c2nnc(CSc3nnc(-c4ccc5c(c4)OCO5)o3)o2)cc1`, the Potency result was “inactive”.
The result for `CCOC(=O)c1c(C)[nH]c(C(=O)COc2ccc3c(c2)OCO3)c1C` reads “inactive”; that for `CCOC(=O)c1cc2ccccc2nc1C`, “inactive”.
With `Cc1nc(Nc2ccc3c(c2)OCCO3)c2nnn(Cc3ccccc3Cl)c2n1`, the Potency was 31.6 µM (active).
`CSCCC(Nc1nc2ccccc2s1)C(=O)O` (stereo not drawn): the Potency result was “inactive”.
Regarding `COc1ccccc1-c1cc(NCc2cccs2)ncn1`, the Potency result is “inactive”.
The result for `CCC/C(O)=C1\C(=O)CC(C)(C)CC1=Nc1ccccc1OC` reads “inactive”; that for `O=c1c(-c2cccs2)nc2cnc(Oc3ccccc3)nc2n1-c1ccccc1`, 25.1 µM (active); that for `COc1nc(NCc2ccc(Cl)cc2)nc(OC)n1`, “inactive”.
Then `O=C(CSc1nnc(-c2cccs2)n1-c1ccccc1)NCc1ccco1`, with “inactive”; and `N#Cc1nc(-c2ccc(OCc3ccccc3)cc2)oc1NCCCN1CCOCC1`, with 25.1 µM (active); and `Cn1c(=O)c2c(nc(CN3CCOCC3)n2Cc2ccccc2)n(C)c1=O`, with “inactive”.
Consider `N#CCC(=O)NC(=O)NCC1CC1`, for which the Potency entry is “inactive”.
